{"source": "PubChem BioAssay (EPA / NIEHS)", "key": {"[1]": {"test_system": "Thyroperoxidase (TPO), gene 54314", "assay": "CCTE_Simmons_AUR_rTPO: CCTE's Amplex UltraRed Assay for Thyroperoxidase (TPO) Inhibition, Simmons Lab (AID 2283662);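 on AC50: potency for loss of signal meaning inhibition of peroxidase activity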", "in_short": "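Cell-free peroxidase activity assay using rat thyroid gland microsomes with excess H2O2 (300 uM) and 25 uM Amplex UltraRed. Compounds tested from 5 nM to 87.5 uM; fluorescence measured after 30 min at 37C, analysed relative to DMSO baseline.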"}, "[2]": {"assay": "CCTE_Simmons_CellTiterGLO_HEK293T: Viability Assessment in CCTE's Assays for Thyroperoxidase (TPO) Inhibition, Simmons Lab (AID 2283665)", "in_short": "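Cells were seeded overnight, then exposed to an eight-point series up to 87.5 uM final for 24 hours. CellTiter-Glo reagent was added and luminescence read after 20 min, giving ATP-based viability versus DMSO.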"}, "[3]": {"assay": "Tanguay_ZF_120hpf_TR_legacy: (Legacy) Oregon State University Tanguay Lab 120 Hour Post-fertilization zebrafish Assay for Touch Response (AID 2283667)", "in_short": "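Binary touch-response endpoint in larvae at 120 hpf after static waterborne exposure from embryo stage (28°C, 0.64% DMSO vehicle, 5 uM trimethyltin chloride as positive control); embryos dead at 24 or 120 hpf excluded; fitted as gain versus DMSO.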"}, "[4]": {"test_system": "Thyroperoxidase (TPO), gene 445522", "assay": "CCTE_Simmons_GUA_TPO: CCTE's Guaiacol Assay for Thyroperoxidase (TPO) Inhibition, Simmons Lab (AID 2283750)", "in_short": "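Porcine thyroid microsomes (25 ug) in 200mM potassium phosphate, preincubated 30 s at 37C with compound (8 concentrations, 5 nM–87.5 uM) and 35mM guaiacol; 1mM H2O2 starts reaction. Absorbance change at 450nm over first 80 s; loss of signal versus DMSO, three replicates.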"}, "[5]": {"assay": "STM_H9_OrnithineISnorm_perc: Stemina devTOX quickPredict H9 human embryonic stem cell (hESC)-based Assay for Ornithine (ORN) Metabolite Biomarker, Normalized (AID 2283712; active means hit-call score of the fitted dose curve at least 0.9, where 1 is the maximum; inactive means score below 0.9;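 further: ornithine released into spent medium during last day measured by mass spectrometry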)", "in_short": "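Ornithine secreted by H9 hESCs after 72h compound treatment (daily media/compound renewal) was quantified in final-day media by UPLC-HRMS. Values are isotope-standard-normalized, expressed relative to 0.1% DMSO, fitted in positive direction.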"}, "[6]": {"assay": "STM_H9_CystineISnorm_perc: Stemina devTOX quickPredict H9 human embryonic stem cell (hESC)-based Assay for Cystine (CYSS) Metabolite Biomarker, Normalized (AID 2283713; active means hit-call score of the fitted dose curve at least 0.9, where 1 is the maximum; inactive means score below 0.9)", "in_short": "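Cells are held undifferentiated and treated for 72h, receiving fresh medium with compound every 24h. Cystine secreted during the final day is quantified by UPLC-HRMS against a labeled spike-in, then expressed relative to the DMSO vehicle median.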"}, "[7]": {"assay": "STM_H9_OrnCyssISnorm_ratio: Stemina devTOX quickPredict H9 human embryonic stem cell (hESC)-based Assay for Ornithine (ORN):Cystine (CYSS) Ratio (AID 2283714)", "in_short": "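Ratio of internal-standard-normalized ornithine to cystine, measured by UPLC-HRMS in spent media from the last 24 h. H9 cells kept pluripotent, dosed 72 h with daily media and compound renewal; DMSO 0.1% serves as baseline.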"}, "[8]": {"assay": "Tanguay_ZF_120hpf_ActivityScore_legacy: (Legacy) Oregon State University Tanguay Lab 120 Hour Post-fertilization zebrafish Assay Score for Activity (AID 2283742);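 on AC50: dechorionated Tropical 5D wild-type zebrafish embryos held singly per well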", "in_short": "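Binary scoring of mortality and morphology by brightfield at 24 and 120 hpf, summarised into one activity score from 18 components relative to DMSO. Wild-type Tropical 5D zebrafish, chorion removed at 4 hpf, static exposure 6–120 hpf, 28 °C.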"}, "[9]": {"assay": "CCTE_Padilla_ZF_144hpf_TERATOSCORE: (Legacy) CCTE's 144 Hour Post-fertilization zebrafish Assay Teratoscore, Padilla Lab (AID 2283679; active means hit-call score of the fitted dose curve at least 0.9, where 1 is the maximum; inactive means score below 0.9;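 on AC50: higher score means more developmental defects relative to DMSO baseline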)", "in_short": "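Larvae scored by eye at 144 hpf for death, hatching and malformations after a day in clean Hanks'. Before that, daily-renewed exposure at 80 uM (0.4% DMSO, 26C) from roughly 6-8 hpf through 5 dpf, 4 embryos per chemical.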"}, "[10]": {"assay": "CEETOX_H295R_MTT_cell_viability: Viability Assessment in the CeeTox HT-H295R MTT Assay (AID 2283718; active means hit-call score of the fitted dose curve at least 0.9, where 1 is the maximum; inactive means score below 0.9)", "in_short": "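MTT reduction (0.5 mg/ml, 4 h at 37 C; absorbance at 570 and 650 nm) gave viability as background-corrected percent change versus controls. H295R cells had 48 h forskolin (10 uM) prestimulation, then 48 h chemical exposure at 0.1% DMSO.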"}}, "note": "Records with an inconclusive call do not appear. Calls of active or inactive are those of the source. How the source made its calls, unless noted: active means hit-call score of the fitted dose curve at least 0.9, where 1 is the maximum; inconclusive means response in the unintended direction; inactive means score below 0.9.", "data": [{"smiles": "NNC(=O)c1ccncc1", "values": [{"measurement": "AC50", "setting": "[1]", "value": "1.92 µM (active)"}, {"measurement": "outcome", "setting": "[2]", "value": "inactive"}, {"measurement": "outcome", "setting": "[3]", "value": "inactive"}, {"measurement": "AC50", "setting": "[4]", "value": "20.7 µM (active)"}]}, {"smiles": "O=S1(=O)CCCO1", "values": [{"measurement": "outcome", "setting": "[1]", "value": "inactive"}, {"measurement": "outcome", "setting": "[3]", "value": "inactive"}, {"measurement": "outcome", "setting": "[5]", "value": "inactive"}, {"measurement": "AC50", "setting": "[6]", "value": "83 µM (active)"}, {"measurement": "AC50", "setting": "[7]", "value": "78.2 µM (active)"}, {"measurement": "outcome", "setting": "[8]", "value": "inactive"}]}, {"smiles": "O=C(O)[C@H](O)[C@@H](O)C(=O)O", "values": [{"measurement": "outcome", "setting": "[3]", "value": "inactive"}]}, {"smiles": "OCc1ccccc1", "values": [{"measurement": "outcome", "setting": "[3]", "value": "inactive"}, {"measurement": "outcome", "setting": "[9]", "value": "inactive"}]}, {"smiles": "CCCCCCCC1CCC(=O)O1", "note": "(configuration not stated)", "values": [{"measurement": "outcome", "setting": "[3]", "value": "inactive"}, {"measurement": "AC50", "setting": "[9]", "value": "8.03 µM (active)"}, {"measurement": "AC50", "setting": "[8]", "value": "43.7 µM (active)"}]}, {"smiles": "O=c1[nH]cnc2c1ncn2[C@H]1CC[C@@H](CO)O1", "values": [{"measurement": "outcome", "setting": "[3]", "value": "inactive"}, {"measurement": "outcome", "setting": "[9]", "value": "inactive"}, {"measurement": "outcome", "setting": "[5]", "value": "inactive"}, {"measurement": "outcome", "setting": "[6]", "value": "inactive"}, {"measurement": "outcome", "setting": "[8]", "value": "inactive"}]}, {"smiles": "O=S(=O)(O)c1ccc(N=Nc2c(O)ccc3cc(S(=O)(=O)O)ccc23)cc1", "values": [{"measurement": "outcome", "setting": "[3]", "value": "inactive"}, {"measurement": "outcome", "setting": "[10]", "value": "inactive"}]}, {"smiles": "CC(C)C(=O)Nc1ccc([N+](=O)[O-])c(C(F)(F)F)c1", "values": [{"measurement": "outcome", "setting": "[3]", "value": "inactive"}, {"measurement": "AC50", "setting": "[9]", "value": "14.2 µM (active)"}, {"measurement": "AC50", "setting": "[5]", "value": "77.1 µM (active)"}, {"measurement": "AC50", "setting": "[6]", "value": "31.6 µM (active)"}, {"measurement": "AC50", "setting": "[7]", "value": "50 µM (active)"}, {"measurement": "outcome", "setting": "[8]", "value": "inactive"}]}, {"smiles": "CC(C)c1nnc2ccc(-c3ocnc3-c3cc(F)ccc3F)cn12", "values": [{"measurement": "outcome", "setting": "[3]", "value": "inactive"}, {"measurement": "AC50", "setting": "[9]", "value": "61.9 µM (active)"}, {"measurement": "outcome", "setting": "[10]", "value": "inactive"}, {"measurement": "outcome", "setting": "[8]", "value": "inactive"}]}, {"smiles": "CCOc1ccc2[nH]cc(C(=O)NCc3ccccc3)c(=O)c2n1", "values": [{"measurement": "outcome", "setting": "[3]", "value": "inactive"}, {"measurement": "outcome", "setting": "[10]", "value": "inactive"}]}, {"smiles": "c1ccc2ncccc2c1", "values": [{"measurement": "outcome", "setting": "[3]", "value": "inactive"}, {"measurement": "outcome", "setting": "[8]", "value": "inactive"}]}, {"smiles": "NC(=O)N1c2ccccc2C=Cc2ccccc21", "values": [{"measurement": "outcome", "setting": "[3]", "value": "inactive"}, {"measurement": "outcome", "setting": "[5]", "value": "inactive"}, {"measurement": "AC50", "setting": "[6]", "value": "4.32 µM (active)"}, {"measurement": "AC50", "setting": "[7]", "value": "4.18 µM (active)"}]}, {"smiles": "c1ccc2c(c1)-c1cccc3c1c-2cc1ccccc13", "values": [{"measurement": "outcome", "setting": "[3]", "value": "inactive"}, {"measurement": "outcome", "setting": "[10]", "value": "inactive"}, {"measurement": "outcome", "setting": "[8]", "value": "inactive"}]}, {"smiles": "CCCCCCCCN(C)C", "values": [{"measurement": "outcome", "setting": "[3]", "value": "inactive"}, {"measurement": "outcome", "setting": "[10]", "value": "inactive"}]}, {"smiles": "CC[C@H](C)C(=O)O[C@H]1C[C@H](O)C=C2C=C[C@H](C)[C@H](CC[C@@H](O)C[C@@H](O)CC(=O)O)[C@H]21", "values": [{"measurement": "outcome", "setting": "[3]", "value": "inactive"}, {"measurement": "outcome", "setting": "[9]", "value": "inactive"}, {"measurement": "outcome", "setting": "[5]", "value": "inactive"}, {"measurement": "outcome", "setting": "[6]", "value": "inactive"}, {"measurement": "outcome", "setting": "[10]", "value": "inactive"}, {"measurement": "outcome", "setting": "[8]", "value": "inactive"}]}, {"smiles": "CCCOc1ccc(S(=O)(=O)N2CCN(CC)CC2)cc1-c1nc2c(CC)n(Cc3ccccn3)nc2c(=O)[nH]1", "values": [{"measurement": "outcome", "setting": "[3]", "value": "inactive"}, {"measurement": "outcome", "setting": "[10]", "value": "inactive"}, {"measurement": "outcome", "setting": "[8]", "value": "inactive"}]}, {"smiles": "OC[C@H]1O[C@@](CO)(O[C@H]2O[C@H](CO)[C@@H](O)[C@H](O)[C@H]2O)[C@@H](O)[C@@H]1O", "values": [{"measurement": "outcome", "setting": "[3]", "value": "inactive"}, {"measurement": "outcome", "setting": "[8]", "value": "inactive"}]}, {"smiles": "c1ccc(C(O[C@@H]2CCCN(CCc3ccc4c(c3)OCO4)C2)c2ccccc2)cc1", "values": [{"measurement": "AC50", "setting": "[3]", "value": "53.6 µM (active)"}, {"measurement": "AC50", "setting": "[9]", "value": "2.1 µM (active)"}, {"measurement": "AC50", "setting": "[8]", "value": "36.3 µM (active)"}]}, {"smiles": "OC(Cn1cncn1)(Cn1cncn1)c1ccc(F)cc1F", "values": [{"measurement": "outcome", "setting": "[3]", "value": "inactive"}, {"measurement": "outcome", "setting": "[5]", "value": "inactive"}, {"measurement": "outcome", "setting": "[6]", "value": "inactive"}, {"measurement": "outcome", "setting": "[7]", "value": "inactive"}]}, {"smiles": "CC(C)CC(C)O", "note": "(configuration not stated)", "values": [{"measurement": "outcome", "setting": "[8]", "value": "inactive"}]}, {"smiles": "Cc1nccn1-c1ccc(Sc2cccc(C3(C(N)=O)CCOCC3)c2)cc1", "values": [{"measurement": "outcome", "setting": "[3]", "value": "inactive"}, {"measurement": "outcome", "setting": "[8]", "value": "inactive"}]}]}
